Measurements published in PubChem BioAssay (Tox21).
Values joined by “and” are separate entries in the source; they are usually repeats but may differ in a detail not shown here. Identical values can stand only once. Records with an inconclusive call do not appear. Entries that show only a call come without a potency. Unmarked numbers belong to inactive results. Active and inactive are the calls of the source. The call rests on the fitted dose curve; in most records, active means well fitted cell-killing curve with a large enough effect in the repeat runs; inconclusive means weak or mixed curves, or effect the other way; inactive means flat fitted curve, though single readings scatter.

How the values were obtained:
[1] = cAMP Responsive Elements (CRE) small molecule antagonists, cell-based qHTS assay: qHTS cell viability counter screen (AID 2060913); details: CRE-bla HEK293T viability, CellTiter-Glo luminescence, 5 h; series mostly up to 92.4 µM; further: nearly all actives have a fitted effect of over 40% in size
Procedure, shortened: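 Viability of NKH477-stimulated (0.25 uM final) CRE-bla HEK293T cells is measured by CellTiter-Glo luminescence following 3 hrs compound exposure at 37 C.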

[2] = cAMP Responsive Elements (CRE) small molecule agonists, cell-based qHTS assay: qHTS cell viability counter screen (AID 2060914); details: CRE-bla HEK293T viability, CellTiter-Glo luminescence, 5 h; series mostly up to 92.4 µM;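 further: viability read after 3 h of compound exposure; nearly all actives have a fitted effect of over 50% in size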
Procedure, shortened: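 CRE-bla HEK 293T cells, plated 18 h at 37 °C, were exposed to compounds for 3 h at 37 °C/5% CO2. Viability was then measured in the same wells by CellTiter-Glo luminescence after 30 min at room temperature.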
Potency means the concentration at half of the fitted maximal effect.

Compound	Potency [1]	Potency [2]	viability change, negative = cytotoxic [1]	activity change, negative = cytotoxicity [2]
O=NN(CCO)CCO	inactive	inactive		
O=C/C=C/c1ccccc1	inactive	inactive		
COc1cc(OC)nc(NC(=O)NS(=O)(=O)c2ncccc2C(=O)N(C)C)n1	inactive	inactive		
ClC(Cl)(Cl)Br	inactive	inactive		
CC(C)NC(=O)N1CC(=O)N(c2cc(Cl)cc(Cl)c2)C1=O	inactive	inactive		
CCC(=O)c1ccc(Cl)cc1	inactive	inactive		
ClCc1cccc(Cl)c1	inactive	inactive		
COc1cccc(C(=O)NN(C(=O)c2cc(C)cc(C)c2)C(C)(C)C)c1C	inactive	inactive		
CON(C)C(=O)Nc1ccc(Br)cc1	inactive	inactive		
CCOS(=O)(=O)OCC	inactive	inactive		
O=P(O)(O)CN(CP(=O)(O)O)CP(=O)(O)O	inactive	inactive		
Clc1ccc(-c2ccccc2)cc1	inactive	inactive		
CCN(CC)CCOC(=O)C(C)(c1ccccc1)c1ccccc1	inactive	inactive		
C[N+]1(C)[C@@H]2CC[C@H]1CC(OC(=O)C(CO)c1ccccc1)C2 (stereo not given in full)	inactive	inactive		
C[C@H]1CC[C@@H]2[C@@H](C)[C@H]3[C@H](C[C@H]4[C@@H]5CC=C6CC(O[C@@H]7O[C@H](CO)[C@H](O)[C@H](O[C@@H]8O[C@H](CO)[C@@H](O)[C@H](O)[C@H]8O)[C@H]7O[C@H]7O[C@@H](C)[C@H](O)[C@@H](O)[C@H]7O)CC[C@]6(C)[C@H]5CC[C@]34C)N2C1 (stereo not given in full)	inactive	inactive		
COP(=O)(OC)Oc1ccc([N+](=O)[O-])cc1	inactive	inactive		
c1ccc(-c2ccccc2)cc1	inactive	inactive		
ClC1=C(Cl)C2(Cl)C(CBr)CC1(Cl)C2(Cl)Cl (stereo not given)	inactive	inactive		
c1cc[c]([Sb]([c]2ccccc2)[c]2ccccc2)cc1	inactive	inactive		
Clc1cnc(Oc2ccc(Oc3ncc(Cl)cc3Cl)cc2)c(Cl)c1	inactive	inactive		
CN=C=O	inactive	inactive		
Clc1ccc(Oc2ccccc2)cc1	inactive	inactive		
COCCl	inactive	inactive		
CCOC(=O)C1(c2ccccc2)CCN(CCC(C#N)(c2ccccc2)c2ccccc2)CC1	inactive	inactive		

Compound	Potency [1]	Potency [2]	viability change, negative = cytotoxic [1]	activity change, negative = cytotoxicity [2]
C=CCOCC1CO1 (stereo not given)	inactive	inactive		
O=C(Cl)C(Cl)Cl	inactive	inactive		
CSCCCN=C=S	inactive	inactive		
O=C(CCCN1CCC2(CC1)C(=O)NCN2c1ccccc1)c1ccc(F)cc1	inactive	inactive		
S=C=NCc1ccccc1	inactive	inactive		
CCC1(CC)C(=O)N=C(O)NC1=O	inactive	inactive		
CC(C)(C)C(=O)C(Cl)Cl	inactive	inactive		
ClC(Cl)(Cl)c1ccccc1	inactive	inactive		
CC[N+](CC)(CC)CC	inactive	inactive		
Brc1c(Br)c(Br)c(Br)c(Br)c1Br			0.231% [at 8.39 µM]	7.31% [at 8.39 µM]
CCC(=O)c1ccccc1	inactive	inactive		
CC(C)(C)c1ccccc1O	inactive	inactive		
COCc1cnc(C2=NC(C)(C(C)C)C(=O)N2)c(C(=O)O)c1 (stereo not given)	inactive	inactive		
CCCCOC(=O)CCC(=O)OCCCC	inactive	inactive		
Oc1ccc2ccc3cccc4ccc1c2c34	inactive	inactive		
COCCOCCO	inactive	inactive		
COP(=S)(OC)Oc1ccc(S(N)(=O)=O)cc1	inactive	inactive		
CCCCCCC1CCOC1=O (stereo not given)	inactive	inactive		
C[C@@H]1C[C@@H]([C@H](O)CC2CC(=O)NC(=O)C2)C(=O)[C@@H](C)C1	inactive	inactive		
COP(=O)(OC)OC=C(Cl)Cl	inactive	inactive		
O=C(O)c1ccccn1	inactive	inactive		
N#CC(Br)Br	inactive	inactive		
CN1C(=S)CN=C(c2ccccc2)c2cc(Cl)ccc21	inactive	inactive		
O=C(Cl)c1ccccc1	inactive	inactive		

Compound	Potency [1]	Potency [2]	viability change, negative = cytotoxic [1]	activity change, negative = cytotoxicity [2]
CCCCCCCCn1sccc1=O	54.6 µM (active) and 64.1 µM (active)	43.4 µM (active)		
Cc1cccc(Cc2cnc[nH]2)c1C	inactive	inactive		
O=C(O)c1nc(Cl)ccc1Cl	inactive	inactive		
CC(C)(C)OOC(=O)c1ccccc1	inactive	inactive		
N#CN=C1SCCN1Cc1ccc(Cl)nc1	inactive	inactive		
Nc1ncc([N+](=O)[O-])s1	inactive	inactive		
CCNc1nc(NC(C)C)nc(SC)n1	inactive	inactive		
O=C(NCO)NCO	inactive	inactive		
CC(C)C1(C)N=C(c2ncccc2C(=O)O)NC1=O (stereo not given)	inactive	inactive		
Cc1cc(Cl)ccc1N	inactive	inactive		
Nc1ccc(-c2ccc(N)cc2)cc1	inactive	inactive		
O=[N+]([O-])c1cccc2cccnc12	inactive	inactive		
Cc1ccc(N)c(C)c1	inactive	inactive		
O=[N+]([O-])c1ccc(Cl)cc1	inactive	inactive		
Cn1sc(Cl)cc1=O	inactive	inactive		
BrCC(Br)c1ccccc1 (stereo not given)	inactive	inactive		
CSC1=N[C@@](C)(c2ccccc2)C(=O)N1Nc1ccccc1	inactive	inactive		
CCN[C@H](C)Cc1cccc(C(F)(F)F)c1	inactive	inactive		
Nc1ccc([N+](=O)[O-])cc1	inactive	6.11 µM (active)		
Brc1ccc(Oc2ccccc2)cc1	inactive	inactive		
CC[C@H]1C[C@H]2[C@@H]3CCC4=CC(=O)CC[C@@H]4[C@H]3CC[C@]2(C)[C@H]1O	inactive	inactive		
O=C(Nc1ccc(Br)cc1)c1cc(Br)cc(Br)c1O	inactive	inactive		
CN(CCO)CCO	inactive	inactive		
CCN(CCO)CCO	inactive	inactive		

Compound	Potency [1]	Potency [2]	viability change, negative = cytotoxic [1]	activity change, negative = cytotoxicity [2]
COc1ccc(CO)cc1	inactive	inactive		
O=C=NC1CCCCC1	inactive	inactive		
C=CC1CC=CCC1 (stereo not given)	inactive	inactive		
CCC1(c2ccccc2)C(=O)N=C(O)NC1=O (stereo not given)	inactive	inactive		
O=[N+]([O-])c1ccc(Oc2ccc(C(F)(F)F)cc2[N+](=O)[O-])cc1	inactive	inactive		
Nc1ccccc1Cl	inactive	inactive		
CCCCCCC(=O)CCCCCC/C=C/C[C@@H](O)[C@H](O)[C@@](N)(CO)C(=O)O			2.93% [at 18.9 µM]	-1.02% [at 18.9 µM]
Cn1cc(-c2ccccc2)c(=O)c(-c2cccc(C(F)(F)F)c2)c1	inactive	inactive		
CC1CC(=O)O1 (stereo not given)	inactive	inactive		
[N-]=[N+]=[N-]	inactive	inactive		
Cc1ccc(CCl)cc1	inactive	inactive		
C=CC(=O)NC(C)(C)CC(C)=O	inactive	inactive		
O=C(CCCCl)c1ccc(F)cc1	inactive	inactive		
Oc1ccc(-c2ccccc2)cc1	inactive	inactive		
C=CCOC(Cn1ccnc1)c1ccc(Cl)cc1Cl (stereo not given)	inactive	inactive		
COc1ccc(C(=O)c2c(C)n(CCN3CCOCC3)c3ccccc23)cc1	inactive	inactive		
COc1ccccc1N1CCNCC1	inactive	inactive		
CC(C)CCCCCCCOC(=O)c1ccccc1C(=O)OCCCCCCCC(C)C	inactive	inactive		
ClP(Cl)(Cl)(Cl)Cl	inactive	inactive		
COC(=O)c1cncn1C(C)c1ccccc1 (stereo not given)	inactive	inactive		
O=c1n(Cl)c(=O)n(Cl)c(=O)n1Cl	inactive	inactive		
COC1=CC(=O)O[C@@H](CCc2ccccc2)C1	inactive	inactive		
CCNP(=S)(OC)O/C(C)=C/C(=O)OC(C)C (stereo not given)	inactive	inactive		
C[N+](C)(C)CC(=O)O	inactive	inactive		

Compound	Potency [1]	Potency [2]	viability change, negative = cytotoxic [1]	activity change, negative = cytotoxicity [2]
CCCCCCCCc1ccc(O)cc1	inactive	inactive		
CCCCCCCCOC(=O)c1ccc(C(=O)OCCCCCCCC)c(C(=O)OCCCCCCCC)c1	inactive	inactive		
Clc1ccc(C(Cl)(Cl)Cl)cc1	inactive	inactive		
Nc1ccc(Oc2ccc(N)cc2)cc1	inactive	inactive		
C1CCC(NC2CCCCC2)CC1	inactive	inactive		
C#CCOC(=O)/C=C(C)/C=C/CC(C)CCCC(C)C (stereo not given)	inactive	inactive		
CC(=O)CN(CC(C)=O)N=O	inactive	inactive		
Sc1ccccc1	inactive	inactive		
Nc1cccc2ccccc12	inactive	inactive		
C=C(C)[C@@H]1CC=C(C=O)CC1	inactive	inactive		
COC(=O)NC(=S)Nc1ccccc1NC(=S)NC(=O)OC	inactive	inactive		
O=Cc1ccc2c(c1)OCO2	inactive	inactive		
CC#Cc1cc(C)nc(Nc2ccccc2)n1	inactive	inactive		
O=C(NC(=O)c1c(F)cccc1F)Nc1cc(Cl)c(OC(F)(F)C(F)F)c(Cl)c1	inactive	inactive		
O=C(CCl)C(Cl)Cl	inactive	inactive		
COC(=O)N(C(=O)N1COC2(C(=O)OC)Cc3cc(Cl)ccc3C2=N1)c1ccc(OC(F)(F)F)cc1 (stereo not given)	inactive	inactive		
CCCCCCCCCCCOC(=O)c1ccccc1C(=O)OCCCCCCCCCCC	inactive	inactive		
O=c1[nH]c(Cl)c(Cl)cc1Cl	inactive	inactive		
Cc1ccccc1O	inactive	inactive		
CC(C)(C)NCC(O)c1cc(Cl)c(N)c(C(F)(F)F)c1 (stereo not given)	inactive	inactive		
CCCC[N+](=O)[O-]	inactive	inactive		
CCN[C@@H](C)Cc1cccc(C(F)(F)F)c1	inactive	inactive		
NNCc1ccccc1	inactive	inactive		
CCCN(CCC)c1c([N+](=O)[O-])cc(C(F)(F)F)cc1[N+](=O)[O-]	inactive	inactive		
